# Data published in the supplement of paper PMC6555819.
# Tested on: VDR:RXRa (NR concentration 270 nM, RXRa partner concentration 90 nM)
# Test: PBM binding z-score (relative to random genomic background probes); higher = stronger binding; sequences stand for … in GC…GCGATTGACAGCGTAGAATGAAGG
# Procedure: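 Protein-binding microarray (Agilent 4x180K custom design, double-stranded 60-nt probes: 5' GC cap, 34-nt variable region, 24-nt constant primer region; full probe sequence given). Purified or IVT nuclear receptor:RXRα heterodimers (3:1 NR:RXRα, mostly 270:90 nM) or homodimers were incubated for 1 h in PBS with 2% milk and no ligand, then detected with Alexa488 antibodies. Fluorescence from o1-orientation probes (~5 replicates averaged) was converted to z-scores against 500 random hg19 background probes. Variable regions are seed direct-repeat (DR0–DR5) sites, all their single-nucleotide variants and half-site ablations.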
row,Sequence,PBM binding z-score
1,TCATATAGGTAATGGTGAAAGTCGAACGATATGA,0.243
2,AATACAGGGTCACCGTAGGCCAGAGTACGCACAG,5.2
3,CCTATTAGTTGACCATAAGGCCAACCGAAGCTCG,0.724
4,CCTCGGAGGACAAGAGGAGGTCAGAGCTGCCAGA,1.48
5,TCGAGTAGGTTAGTCGGGGAATTCAGCCAACATA,-0.318
6,TCATATAGGTAAGAGGTGAAAGTCGGTGTGGTAA,1.33
7,CTACCAAGGGGAACAAGGTCGTTGATTACTATTC,3.86
8,ATATGTAGGTTACATCCGTGTCATTCAGGCTATG,1.4
9,CCGACTGGGGCATAAGATTACCATAAGCCAGCCC,-0.534
10,CCTAGCAGGCCAATCTGGGTCACTGAAGGCTTGA,0.552
11,ACTATTATTTGACTTAGGGCAACCGATACGACGC,0.993
12,CTCGAAAGGTAGGTTGAGGTGAGTATACGGATAA,0.309
13,TCTAGCGGGCCAGAGGGTCACTCAAGAGGTACGG,1.29
14,GCATATAGGTAATACAAGGTGAAAGCCCGATTGT,0.178
15,CCGACTGGGGAATAAGGTTACCATAAGCCAGCCC,0.185
16,CTCGAAAGGTCGTGCTCAGGTGAGTATCCCAAAC,3.03
17,TCATATAGGTAAATGCTAGGAGAAAGTCCGATCT,0.71
18,CAAACTACGTCAAGGTCAAAGTCGGTTTGTGCCA,4.45
19,CTCGAAACGTCGGTTGAGGTGAGTATACGGATAA,-0.213
20,ACTCGGAGGACAAAGGTCAGAGGTACGCCAGTGA,3.52

row,Sequence,PBM binding z-score
1,GGAACGAGGACAAAGTTGATAGCATCTGTCGACG,-0.104
2,CCTACTGGGCCAAAAAGGTCATTTATGCCGATAA,4.44
3,CCTCGGAGGACAGAATGTCAGAGCTGTCCGCTTT,-0.778
4,ACCTACGGGTCAACGAGGTTATAGCACGCGTATA,7.64
5,GGAACGAGGGTAAGTTGATAGCAGAGTTTGATGG,-0.217
6,TAGCCTAGGTCATGCGGGCCAGTATTGTGTCGGC,2.92
7,TCTATTAGTTGAATAGGGCAACCGAAACAGCGGA,0.6
8,TCTGCTAGGTCCGTTGGTCAGCTAACGAGCTGCC,-0.499
9,TCTTGTAGATCAATAGACGTTAAGAAAGTGCGCT,0.326
10,CCTACTGGGCCAAAAAGGTCACTGATGCCGATAA,4.5
11,TGTCAAAGTTCCAAGGTAACGTAAGTATCCACAC,0.281
12,GATAGAGGGTCAAGGCCAGAGTACGCGTATTGAT,3.37
13,ACAGACAGGTGATGACGGTAACTCAGGCTATCAT,-0.308
14,AGTCAAAGTTAAGGACGAGGTAACGTAAAGCACG,-0.131
15,ATCGAAAGGTCGAGGTGAGTATAGAGAAAGGGAA,2.69
16,TCTATTTGTTGATTAGGGCAACCGAAACAGCGGA,0.823
17,AGAATGAGGTTCAGATCAGGGAAACAGAATACAT,0.949
18,TCTATTAGTTGAAGGGCATCCGACGAGTCCGTTT,1.08
19,CGTCCAAGCTCAATGCTAGGTCAGTGAAAGCATT,-0.0498
20,CCTGCAAGGTCATGGTCAGCTAATCTACAGTATG,4.76
